JMJD2A Tudor = qHTS Assay for Inhibitors of JMJD2A-Tudor Domain; AlphaScreen JMJD2A-Tudor / H3K4me3 peptide binding; Lysine-specific demethylase 4A (Homo sapiens), O75164; Potency, µM (doses to about 114 µM), inactives show top-dose activity change, negative = inhibition, hits mostly inhibitors; 390,000 tested, 4.4% active; AID 504339, 2011; note: % is set by controls: 0 for no effect and ±100 for the full control effect; nearly all actives have a fitted effect of over 50% in size
G9a block = qHTS Assay for Inhibitors of Histone Lysine Methyltransferase G9a | G9a H3K9 monomethylation, AlphaScreen, 2 h | Potency, µM (doses to about 102 µM), without a hit: top-dose activity, negative = inhibition, most hits filed as inhibitors | 350,000 tested, 8.8% active; note: % is set by controls: 0 for no effect and ±100 for the full control effect; nearly all actives have a fitted effect of over 75% in size
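Step 1: enzyme (final 20 nM) with compound, 15 min RT. Step 2: substrate peptide 500 nM and SAM 20 uM, 2 h RT. Step 3: anti-H3K9me1 antibody and AlphaScreen beads, 10 min, then plate read.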
HP1b binding inh = HTS for Inhibitors of HP1-beta Chromodomain Interactions with Methylated Histone Tails | Chromobox protein homolog 1 (Homo sapiens), P83916 | AlphaScreen HP1-beta / biotin-H3K9me3 peptide binding | Potency, µM (highest dose often 114 µM), without a hit: top-dose activity change, negative = inhibition, actives largely listed as inhibitors | 390,000 tested, 0.56% active; note: nearly all actives have a fitted effect of over 70% in size
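HP1-beta protein (50 nM final) preincubated 30 min at room temperature with biotinylated H3(1-18)K9me3 peptide (50 nM) in PBS pH 7.4, 0.01% Tween-20, then compound added for 30 min. AlphaScreen streptavidin donor/nickel chelate acceptor beads (10 ug/mL final), 30 min dark, luminescence read.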
BAZ2B block = qHTS Assay for Inhibitors of BAZ2B; Potency, µM (series often up to 114 µM), inactives show at the top dose activity change, negative = inhibition, usual class: inhibitors; 360,000 tested, 4.4% active; Bromodomain adjacent to zinc finger domain protein 2B (Homo sapiens), Q9UIF8; AlphaScreen BAZ2B-H3K14Ac peptide displacement; note: % is set by controls: 0 for no effect and ±100 for the full control effect; nearly all actives have a fitted effect of over 60% in size
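In this displacement format the biotinylated H3(5-23) peptide acetylated at Lys14 serves as ligand at 50 nM, with BAZ2B at 50 nM in PBS pH 7.4 containing 0.01% Tween-20. Donor and acceptor beads are 10 ug/mL final.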
Sfp inh = qHTS Assay for Inhibitors of Bacillus subtilis Sfp phosphopantetheinyl transferase (PPTase) | Biochemical Sfp PPTase activity, qHTS | Potency, µM, without a hit: largest response in the series, negative = inhibition, most hits filed as inhibitors | 310,000 tested, 3.5% active;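 note: the enzyme is Sfp with the accession as filed and its product quenches rhodamine fluorescence; 0% = enzyme reaction without inhibitor and -100% = no enzyme wells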
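Buffer: 50 mM Hepes-Na pH 7.6, 10 mM MgCl2, 0.01% Nonidet P-40, 0.01% BSA. Enzyme 15 nM, pre-exposed to compound 15 min; substrates then added and fluorescence change tracked over 30 min.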
PLK1 PBD inh = qHTS for Inhibitors of PLK1-PDB (polo-like kinase 1 - polo-box domain): Primary Screen | Plk1 PBD binding of FITC phosphopeptide, fluorescence polarization | Serine/threonine-protein kinase PLK1 (Homo sapiens), P53350 | Potency, µM, for the others: max response, negative = inhibition, most hits filed as inhibitors | 360,000 tested, 2.8% active; note: series mostly up to about 57 µM; % is set by controls: 0 for no effect and ±100 for the full control effect; nearly all actives have a fitted effect of over 65% in size
Numbers without * were called inactive; ? = inconclusive; / = no result given; ! = not active in a repeat; [ ] = dose if it differs, or a comment. This is a sample that favours compounds with a hit; in the whole collection about 12% have one here. Calls come from the whole dose curve; as a rule, active = well fitted curve in the direction sought with a large enough effect; inconclusive = small, poorly fitted or top-dose-only effect, or another doubt; inactive = no such curve, though single readings can be large; an effect the other way counts as inactive or inconclusive. Potency is the fitted concentration of half-maximal effect.

SMILES | JMJD2A Tudor | G9a block | HP1b binding inh | BAZ2B block | Sfp inh | PLK1 PBD inh
CCOc1ccc(CCNC(=O)Cn2nc(C)n3cccc3c2=O)cc1OCC | -5% | 65% | 52% | 7% | 16% | -2%
CC1CC(=O)c2cc(-c3ccccc3)oc2C1 (stereo unspecified) | / | / | / | / | / | 4%
COc1ccc(S(=O)(=O)N2CCN(C(=O)c3cc4c(s3)CCC4)CC2)cc1 | 7.9µM* | / | ? | / | / | ?
O=C(NNS(=O)(=O)c1ccccc1[N+](=O)[O-])c1cc2ccccc2cc1O | -35% | 1.6µM* | 3% | ? | -19% | -10%
O=C(c1ccccc1)n1nc(-c2ccco2)nc1NCc1ccccc1Cl | -3% | -26%[59 µM] | 15% | -5% | / | /
CC(C)CC(=O)N1CCN(Cc2ccccc2Cl)CC1 | -100% | 4%[0.501 µM] | ? | 50µM* | 3% | -4%
Nc1cnn(Cc2ccccc2F)c1 | 50µM* | ? | ? | 40µM* | 8% | -1%
O=C(Oc1ccc(Br)cc1C(=S)N1CCCCC1)c1cc([N+](=O)[O-])cc([N+](=O)[O-])c1 | ? | ? | ? | ? | -2% | ?
O=C(NCc1cc(Cl)cc(Cl)c1)c1ccc2nc(COCCO)[nH]c2c1 | / | / | / | / | / | -10%
Cc1nnsc1C(=O)NC1CCCCC1 | 2% | -10%[2.33 µM] | 32% | 7% | 27% | -4%
CCCCC(=O)Nc1ncc([N+](=O)[O-])s1 | -15% | ? | 3% | -38% | 13% | -8%
COc1ccc(NC(=O)COC(=O)CCCc2c[nH]c3ccccc23)cc1 | -31% | ? | -4% | 50µM* | 0% | -6%
C[n+]1cc2c3c(ccc2c2ccc4cc5c(cc4c21)OCO5)OCO3 | 89µM* | 1.9µM* | -18% | / | 8.9µM*! | /
COc1ccccc1-n1c(SCC(=O)N2CCc3ccccc32)nc2c(c1=O)SCC2 | -29% | -2%[59 µM] | 14% | -4% | 79µM* | 6%
O=C(CSc1ccc2ccccc2n1)c1ccccc1 | 81% | / | 152% | 139% | -20% | -4%
CCOC(=O)c1ccc(Cl)c(NC(=O)c2ccc(-c3ccccc3)cc2)c1 | -1% | 77%[12.7 µM] | 16% | -20% | 1% | -3%
CC(=O)/C(=N/Nc1ccccc1Cl)Sc1nnc(C(O)c2ccccc2)n1-c1ccccc1 (stereo unspecified) | ? | 10µM* | 21% | -3% | -11% | -27%
O=C(CC1C(=O)NCCN1Cc1cccc(F)c1F)NCCCC1CCCC1 (stereo unspecified) | -11% | 50µM* | 39% | -19% | 3% | -19%
CCOc1ccc(NC(=O)CCc2nnc3n(C)c(=O)c4sccc4n23)cc1 | -13% | -9%[59 µM] | 14% | -9% | / | /
CN(c1ccccc1)c1ccc(/C=N/N2CCOCC2)cc1 | 45µM* | ? | 50µM* | 50µM* | -15% | -9%
O=S(=O)(c1cccc2nsnc12)N1CCN(C/C=C\c2ccccc2)CC1 | ? | 50µM* | -19% | ? | 1% | -5%
O=C(NCC(c1cccnc1)N1CCc2ccccc2C1)C(=O)Nc1ccccc1 (stereo unspecified) | ? | ? | -20% | ? | / | /
N#Cc1ccc(OC(=O)c2cnccn2)cc1 | ? | 32µM* | 8% | 79µM* | -18% | ?
COC(=O)c1c(NC(=O)Cc2ccccc2)sc2c1C(C(=O)OC)CC2 (stereo unspecified) | -13% | 40µM* | -8% | ? | 79µM* | 17µM*
Cc1ccc(C(=O)OC[C@H]2O[C@H](Cl)C[C@@H]2OC(=O)c2ccc(C)cc2)cc1 | / | / | / | / | -7% | /

Screens from PubChem.
